Here are results for eight molecules from PubChem BioAssay.

Test [1] in a line: inhibitors of TNFa-induced NFkB p65 translocation, primary screen, imaging, HUVEC, MLSMR starter and 10KST1 sets (AID 438;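 active = inhibition above 20% together with a positive visual image hit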;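 note: compound added about 3h40 before a 20 min TNFalpha stimulation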;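 for inhibition: signal is the nuclear over cytoplasmic p65 intensity ratio per well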). The conditions noted are these: HUVEC TNFa-induced p65 nuclear translocation; cell count: measured here: nuclei count (cytotoxicity indicator), at 2.08 µM; inhibition: at 2 µM, stronger effect = higher value, 0% TNFa-plus-vehicle, 100% no-TNFa wells.
Test [2] can be described thus: inhibitors of mutant huntingtin aggregation, primary screen, imaging, exon1htt(103Q)mCFP cells, high-content imaging (AID 483;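 active = visual image review flags a hit and inhibition of aggregation exceeds 20%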;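 note: compound exposure lasted 3 days before fixation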;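 for nuclei count: percent of the per-plate median nuclei count of sample wells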). The conditions noted are these: exon1htt(103Q)mCFP cell line, aggregate imaging, at 2 µM; inhibition of aggregation: stronger effect = higher value; nuclei count: measured here: cell count, toxicity.
A short description of test [3]: inhibitors of E-selectin induction by TNFa, primary screen, imaging, HUVEC, immunofluorescence, MLSMR starter and 10KST1 sets (AID 487;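 active = visually confirmed hit in the image check and inhibition above 20%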;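 for inhibition: signal is fraction of cell area covered by stained E-selectin grains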;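 for nuclei count: 100% = median nuclei count of all wells on the same plate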). The conditions noted are these: HUVEC TNFalpha-induced E-selectin immunofluorescence imaging, at 2 µM; inhibition: stronger effect = higher value; nuclei count: measured here: cell number, toxicity.
The target in test [4] is Voltage-gated potassium channel subunit beta-2 (Rattus norvegicus) (UniProt P62483). As to the kind of experiment: KvBeta enzyme negative modulators, primary screen, biochemical, NADPH fluorescence (AID 622;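 active = fluorescence slope higher than the sample average by over 3 SD, cut at about -0.22 in these data, passing the limit was not always enough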;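 note: slope of raw intensity against log time taken from 70 to 1610 s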). The conditions noted are these: recombinant KvBeta, 4-cyanobenzaldehyde reduction, at 10 µM, stronger effect = higher value.
The target is the same in test [5]. As to the kind of experiment: KvBeta positive modulators, primary screen, biochemical, NADPH fluorescence (AID 623;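 active = NADPH fluorescence slope more negative than the mean of all samples by about 3 SD, 99.7% confidence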;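 note: fluorescence intensity change per second fitted from 20 to 320 s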). The note with it: Recombinant KvBeta, NADPH fluorescence decrease slope, 10 min; at 10 µM; stronger effect = lower value.
The target of test [6] is Alpha-2C adrenergic receptor (Homo sapiens) (UniProt P18825). Nature of the test: modulators of alpha2C/GIRK thallium flux, primary screen, cell-based, HEK293 alpha2C/GIRK1/2 (AID 624).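 Note: slope of fluorescence ratio to pre-addition baseline per second over 15 to 24 s.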 The note with it: thallium flux BTC fluorescence, at 10 µM, actives lie on both sides.
Test [7] can be described thus: inhibitors of Sendai virus-induced IRF3 signaling, primary screen, TLR/RLR signaling modifier project, cell-based, Sendai virus stimulus, luciferase, 10K MLSCN set (AID 602276;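 active = inhibition at or above 50% at 10 µM; inactive = inhibition below 50%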;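 note: firefly luciferase from ISG56 promoter only with Renilla not read in this screen; 0% = Sendai virus plus DMSO and 100% = medium plus DMSO without virus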). The conditions noted are these: HEK293 RL24 IRF3 luciferase reporter, at 10 µM, stronger effect = higher value. In general terms: A reporter such as luciferase makes a cellular process visible.
The nature of test [8]: inhibitors of poly I:C-induced TLR3 signaling, primary screen, cell-based, poly I:C stimulus, luciferase, 10K MLSCN set (AID 602277;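 active = inhibition of the reporter signal at or above 50%; inactive = inhibition below 50%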). The conditions noted are these: HEK293-TLR3 RL24 IRF3 luciferase reporter, at 10 µM, stronger effect = higher value.

The source made the active and inactive calls.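 Rule for the calls, unless noted: active = fluorescence slope after compound addition differing from the mean of all screened samples at 99.7% confidence, in either direction; inactive = the rest.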

By inhibition is commonly meant the relative decrease from the control value, in per cent.

Voltage-gated potassium channel subunit beta-2 (Rattus norvegicus), sequence (P62483 whole entry, looked up): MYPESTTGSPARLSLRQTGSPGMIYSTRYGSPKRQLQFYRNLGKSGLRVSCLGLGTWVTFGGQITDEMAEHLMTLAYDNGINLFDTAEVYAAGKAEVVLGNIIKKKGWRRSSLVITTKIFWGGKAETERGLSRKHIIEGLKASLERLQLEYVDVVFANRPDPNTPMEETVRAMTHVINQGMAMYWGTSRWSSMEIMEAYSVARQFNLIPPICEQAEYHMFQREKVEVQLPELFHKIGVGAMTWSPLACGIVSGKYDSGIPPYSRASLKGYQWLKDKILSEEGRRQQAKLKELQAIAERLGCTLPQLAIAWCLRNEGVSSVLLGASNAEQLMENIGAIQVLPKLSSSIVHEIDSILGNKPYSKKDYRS
Alpha-2C adrenergic receptor (Homo sapiens), sequence (P18825 whole entry, looked up): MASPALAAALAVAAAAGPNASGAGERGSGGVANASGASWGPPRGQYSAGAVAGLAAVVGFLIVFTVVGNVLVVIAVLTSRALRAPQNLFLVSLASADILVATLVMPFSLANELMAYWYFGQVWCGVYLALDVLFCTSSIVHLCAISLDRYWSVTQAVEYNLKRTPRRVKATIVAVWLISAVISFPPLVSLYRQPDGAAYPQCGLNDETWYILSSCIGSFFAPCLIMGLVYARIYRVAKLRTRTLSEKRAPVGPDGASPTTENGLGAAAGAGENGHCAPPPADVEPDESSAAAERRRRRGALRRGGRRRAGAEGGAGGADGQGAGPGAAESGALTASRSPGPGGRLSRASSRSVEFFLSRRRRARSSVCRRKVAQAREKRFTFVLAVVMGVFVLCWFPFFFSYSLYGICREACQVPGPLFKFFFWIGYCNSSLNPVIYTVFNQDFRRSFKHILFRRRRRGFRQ

As for `CCOC(=O)c1sc(=NC(=O)c2ccc(OC)c(OC)c2)n(C)c1C`, the cell count in test [1] worked out at 642. The inhibition in test [1] is 10.1% (inactive); in test [3], 47.2% (inactive); in test [7], -16.4% (inactive); in test [8] it was -82.7% (inactive). In addition, the inhibition of aggregation in test [2] was 3.7% (inactive). Moreover, the nuclei count in test [2] came out at 93.8%; in test [3], 75.6%. The fluorescence slope in test [4] was -0.583 (inactive). Further, the NADPH fluorescence slope in test [5] is -2.7e-05 (inactive). In test [6], the slope is 0.00657 (inactive).

In the case of `CCOC(=O)Nc1ccc2c(c1)N(C(=O)OCCN(C)C)c1ccccc1CC2`, in test [1], the cell count was found to be 425. In addition, the inhibition in test [1] is -7.7% (inactive); in test [3] it was -16.3% (inactive); in test [7], 6.83% (inactive); in test [8] it was 30.5% (inactive). Moreover, the inhibition of aggregation in test [2] is 25.6% (inactive). Further, the nuclei count in test [2] worked out at 57.1%; in test [3], 75.4%. Also, the fluorescence slope in test [4] was -0.563 (inactive). The NADPH fluorescence slope in test [5] was -2.3e-05 (inactive). In addition, the slope in test [6] is 0.00722 (inactive).

`C=CCSc1nc2sc(C)c(C)c2c(=O)[nH]1`: the cell count in test [1] amounted to 589. Also, the inhibition was 1.4% (inactive) in test [1], 3.2% (inactive) in test [3], -11.3% (inactive) in test [7] and -3.55% (inactive) in test [8]. For the same molecule, the inhibition of aggregation in test [2] is 10.2% (inactive). Moreover, the figures for the nuclei count in test [2] and in test [3] were 111% and 107%, respectively. Besides, in test [4], the fluorescence slope is -0.563 (inactive). The NADPH fluorescence slope in test [5] is -9.3e-06 (inactive). The slope in test [6] is 0.00785 (inactive).

`CCOC(=O)CSc1nnc([C@H](CC(C)C)NC(=O)OC(C)(C)C)o1`: the cell count in test [1] was determined as 696. The inhibition in test [1] is 6.5% (inactive); in test [3] it was 13.7% (inactive); in test [7], 13.5% (inactive); in test [8], 14.4% (inactive). Further, the inhibition of aggregation in test [2] was 23.3% (inactive). Also, the nuclei count worked out at 81.4% in test [2] and 104% in test [3]. Besides, the fluorescence slope in test [4] is -0.501 (inactive). Besides, in test [5], the NADPH fluorescence slope was -1.8e-05 (inactive). In addition, in test [6], the slope is 0.0048 (inactive).

Turning to `COCCN(Cc1cc2cc3c(cc2n2nnnc12)OCO3)C(=O)c1ccccc1F`, the cell count in test [1] was found to be 271. The inhibition in test [1] was 10.7% (inactive); in test [3], -63.4% (inactive); in test [7] it was 3.47% (inactive); in test [8], 5.93% (inactive). Also, the inhibition of aggregation in test [2] is -8.2% (inactive). The nuclei count amounted to 96.5% in test [2] and 105% in test [3]. Besides, the fluorescence slope in test [4] was -0.352 (inactive). The NADPH fluorescence slope in test [5] was -3.2e-05 (inactive). The slope in test [6] is 0.00537 (inactive).

In the case of `CC(=O)c1cccc(-n2nnnc2SCC(=O)N2CCCC2)c1`, in test [1], the cell count was found to be 720. For the same molecule, the inhibition in test [1] is -3.5% (inactive); in test [3], -56% (inactive); in test [7] it was 4.48% (inactive); in test [8] it was 14.5% (inactive). For the same molecule, in test [2], the inhibition of aggregation was -2.4% (inactive). Moreover, the nuclei count came to 119% in test [2] and 106% in test [3]. Besides, the fluorescence slope in test [4] was -0.401 (inactive). For the same molecule, in test [5], the NADPH fluorescence slope is -4.2e-05 (inactive). In addition, in test [6], the slope is 0.00357 (inactive).

In the case of `Cc1ccc(SCC(=O)NCCN2C(=O)CSC2=O)c(C)c1`, in test [1], the cell count is 323. Further, the inhibition was 22.6% (inactive) in test [1], -98.3% (inactive) in test [3], 0.863% (inactive) in test [7] and 35.6% (inactive) in test [8]. In test [2], the inhibition of aggregation was -4.2% (inactive). Also, the nuclei count in test [2] came to 93.3%; in test [3] it was 115%. Also, in test [4], the fluorescence slope is -0.422 (inactive). In addition, the NADPH fluorescence slope in test [5] is -2.5e-05 (inactive). In addition, the slope in test [6] was 0.00367 (inactive).

As to `Cc1noc(C)c1C(=O)Nc1ccc(Cl)cc1C(F)(F)F`, the cell count in test [1] amounted to 327. Moreover, the inhibition in test [1] was -13.5% (inactive); in test [3], -6% (inactive); in test [7], 17.2% (inactive); in test [8] it was 18% (inactive). Moreover, in test [2], the inhibition of aggregation was 1.7% (inactive). Also, the nuclei count in test [2] turned out to be 99.5%; in test [3], 102%. Besides, the fluorescence slope in test [4] was -0.625 (inactive). For the same molecule, in test [5], the NADPH fluorescence slope was -1e-05 (inactive). For the same molecule, the slope in test [6] is 0.0031 (inactive).
